Reference: PubChem BioAssay
Several values for one entry are separate records, joined by “and”; a condition that tells them apart may be missing. Equal values may be shown once. Activity calls are given as the source filed them.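 How the source made its calls, unless noted: active means thallium flux through the channel raised or lowered by more than 3 SD from vehicle-only wells, actives on both sides; inactive means the rest.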

Key:
[1] = liver-stage malaria parasite growth inhibition, primary screen, cell-based, HepG2, luciferase luminescence, HepG2 viability (AID 624349; in the data active means parasite load remaining mostly below about 12%, no sharp cut-off; inactive means mostly above about 10%;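 further: 100% = mean of DMSO negative control wells on the same plate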); conditions: P. berghei liver stage in HepG2, luciferase luminescence, concentration not given here; parasite load remaining: stronger effect = lower value; viability: measured here: HepG2 viability without parasites
[2] = Cy5 fluorescence interference with SSB-bound oligo, artefact control for HCV NS3 helicase inhibitor project, biochemical, NIH Clinical Collection, E. coli SSB (AID 743268; call rule not given here)
[3] = tested on: Hepatitis C virus NS3 helicase; test: HCV NS3 helicase inhibitors, primary screen, biochemical, fluorescence polarization, NIH Clinical Collection (AID 743270; call rule not given here); conditions: NS3 helicase binding to Cy5-dT15 DNA, stronger effect = higher value, concentration not given here
[4] = target: Single-stranded DNA-binding protein (Escherichia coli (strain K12)) (UniProt P0AGE0); test: E. coli SSB displacement from DNA, counter-screen for HCV NS3 helicase inhibitor project, biochemical, fluorescence polarization, NIH Clinical Collection (AID 743271; in the data active means inhibition above about 28%); conditions: stronger effect = higher value, concentration not given here
[5] = fluorescence interference in NS3h assay format, artefact control for HCV NS3 helicase inhibitor project, biochemical, NIH Clinical Collection (AID 743272; call rule not given here;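 further: HCV NS3 helicase with a Cy5 labelled single stranded DNA probe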); conditions: fluorescence interference counterscreen, stronger effect = lower value
[6] = modulation of C. elegans fzo-1 (AID 1259413; call rule not given here;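 further: fzo-1 mutant C. elegans worms in liquid wells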); conditions: C. elegans fzo-1 modulator screen, mean read-out; stronger effect = higher value
[7] = sensitizers of A549 cells to miR-34 induction, primary screen, imaging, A549 dox-inducible miR-34, nuclei and caspase counts (AID 1347080;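 active means compounds whose cell count with miR-34 switched on is under 0.7 times the count with it off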); conditions: A549 miR-34 inducible, Hoechst nuclei count, 48 h
[8] = viability rescue of complex I mutant cybrids, primary screen, cell-based, galactose medium, ATP luminescence (AID 1645843;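 active means z-score of at least 1.8 in each of two replicates, scored against plate mean and spread of sample wells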;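 further: positive z means more ATP and so rescue of galactose-driven cybrid death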); conditions: complex I mutant cybrid cells, 72 h, stronger effect = higher value
F380Y = test: modulators of BK channel variants, profiling panel, selectivity assay, cell-based, U2OS BacMam, thallium flux, beta subunits (AID 1259406); conditions: at 30 µM;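 further: initial slope of Thallos dye fluorescence rise after thallium is added; log ratio against the mean of 0.3% DMSO vehicle wells on the same plate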
F380Y/beta1 = test: as above; conditions: at 30 µM
F380Y/beta2Delta = test: as above; conditions: at 30 µM
F380Y/beta4 = test: as above; conditions: at 30 µM
[9] = target: Calcium-activated potassium channel subunit alpha-1 (Homo sapiens) + Leucine-rich repeat-containing protein 26 (Homo sapiens) (UniProt Q12791+Q2I0M4); test: as above; conditions: F380Y/Slo1WT/gamma1, at 30 µM
Chain of Calcium-activated potassium channel subunit alpha-1 (Homo sapiens) + Leucine-rich repeat-containing protein 26 (Homo sapiens) (Q2I0M4 whole entry, looked up, one chain of several): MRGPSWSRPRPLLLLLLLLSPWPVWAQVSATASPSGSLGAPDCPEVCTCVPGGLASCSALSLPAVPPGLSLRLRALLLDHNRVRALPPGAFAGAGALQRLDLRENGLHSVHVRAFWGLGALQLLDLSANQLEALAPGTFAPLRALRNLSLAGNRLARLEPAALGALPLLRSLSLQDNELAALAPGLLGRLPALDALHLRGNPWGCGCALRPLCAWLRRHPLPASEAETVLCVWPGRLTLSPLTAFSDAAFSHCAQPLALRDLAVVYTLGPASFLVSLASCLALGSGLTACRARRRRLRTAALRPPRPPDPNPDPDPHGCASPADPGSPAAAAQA

R275C = test: as above; conditions: at 30 µM
R275C/beta1 = test: as above; conditions: at 30 µM
R275C/beta2Delta = test: as above; conditions: at 30 µM
R275C/beta4 = test: as above; conditions: at 30 µM
R275C/Slo1WT/beta2 = test: as above; conditions: at 30 µM
[10] = survival rescue of mitochondrial mutant cells in low glucose, primary screen, MELAS cybrids, Rieske KO mouse fibroblasts, CellTiter-Glo (AID 1508586;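 active means mean z-score across replicates of 1.96 or higher in either the MELAS or the Rieske mutant cell line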;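 further: z relative to plate mean and SD of compound and empty wells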)
[11] = ovarian cancer cell viability with rucaparib, profiling panel, oncology-focused library, rucaparib conditional (AID 1508598;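 active means normalized viability below 100% at a tested concentration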); conditions: patient-derived ovarian cancer cells, CellTiter-Glo viability, 144 h, stronger effect = lower value
[12] = stronger effect = lower value, cell number ratio, induced over uninduced
[13] = measured here: relative caspase fold change +Dox/-Dox
[14] = measured here: total cells with miR-34 induction, stronger effect = lower value
[15] = measured here: total cells without miR-34 induction
[16] = MELAS cybrid survival, CellTiter-Glo 48 h, stronger effect = higher value
[17] = Rieske KO mouse fibroblast survival, CellTiter-Glo 72 h

CC(C)c1ccc2c(c1)c(SC(C)(C)C)c(CC(C)(C)C(=O)O)n2Cc1ccc(Cl)cc1
0.262 and 1.3 and 1.57: fold change [7, 13]
2540 and 2670 and 5520: cell count [7, 14]
2340 and 2670 and 5710: cell count [7, 15]
inactive: parasite load remaining [1] 36.1% | fluorescence ratio [2] 0.95 | inhibition [3] 7.52% | inhibition [4] 1.44% | fluorescence ratio [5] 0.96 | mean signal [6] 225 | fold change [7, 12] 1.09 and 1 and 0.966 | z-score [8] -1.26 and -1.88 | log fold change Tl+ flux (F380Y) -0.0174 | log fold change Tl+ flux (F380Y/beta1) 0.00246 | log fold change Tl+ flux (F380Y/beta2Delta) 0.0246 | log fold change Tl+ flux (F380Y/beta4) -0.0142 | log fold change Tl+ flux [9] 0.00963 | log fold change Tl+ flux (R275C) 0.00647 | log fold change Tl+ flux (R275C/beta1) 0.0168 | log fold change Tl+ flux (R275C/beta2Delta) 0.0237 | log fold change Tl+ flux (R275C/beta4) -0.00771 | log fold change Tl+ flux (R275C/Slo1WT/beta2) 0.027
67.1%: viability [1]

Nc1nc(Cl)nc2c1ncn2[C@H]1C[C@H](O)[C@@H](CO)O1
71.4%: viability [1]
1.38: z-score [10, 16]
active: viability ([11]; at 0.00488 µM, OCI-C5x cells, with rucaparib 10 µM, 100% = cells with rucaparib alone) 96% | viability ([11]; at 0.0195 µM, OCI-P5x cells, without rucaparib) 91.4% | viability ([11]; at 0.0781 µM, OCI-P5x cells, without rucaparib) 76.7% | viability ([11]; at 0.313 µM, OCI-C5x cells, without rucaparib) 95.6% | viability ([11]; at 0.313 µM, OCI-P5x cells, with rucaparib 20 µM, 100% = cells with rucaparib alone) 88.9% | viability ([11]; at 0.313 µM, OCI-P5x cells, without rucaparib) 50.8% | viability ([11]; at 1.25 µM, OCI-C5x cells, with rucaparib 10 µM, 100% = cells with rucaparib alone) 95.8% | viability ([11]; at 1.25 µM, OCI-C5x cells, without rucaparib) 94.4% | viability ([11]; at 1.25 µM, OCI-P5x cells, with rucaparib 20 µM, 100% = cells with rucaparib alone) 50.8% | viability ([11]; at 1.25 µM, OCI-P5x cells, without rucaparib) 37% | viability ([11]; at 5 µM, OCI-C5x cells, with rucaparib 10 µM, 100% = cells with rucaparib alone) 72.5% | viability ([11]; at 5 µM, OCI-C5x cells, without rucaparib) 54.1% | viability ([11]; at 5 µM, OCI-P5x cells, with rucaparib 20 µM, 100% = cells with rucaparib alone) 35.7% | viability ([11]; at 5 µM, OCI-P5x cells, without rucaparib) 18.1%
3.04: z-score [10, 17]
inactive: parasite load remaining [1] 10.3% | fluorescence ratio [2] 1.02 | inhibition [3] -1.09% | inhibition [4] -3.54% | fluorescence ratio [5] 0.99 | mean signal [6] 237 | viability ([11]; at 0.000305 µM, OCI-C5x cells, with rucaparib 10 µM, 100% = cells with rucaparib alone) 104% | viability ([11]; at 0.000305 µM, OCI-C5x cells, without rucaparib) 113% | viability ([11]; at 0.000305 µM, OCI-P5x cells, with rucaparib 20 µM, 100% = cells with rucaparib alone) 106% | viability ([11]; at 0.000305 µM, OCI-P5x cells, without rucaparib) 108% | viability ([11]; at 0.00122 µM, OCI-C5x cells, with rucaparib 10 µM, 100% = cells with rucaparib alone) 101% | viability ([11]; at 0.00122 µM, OCI-C5x cells, without rucaparib) 115% | viability ([11]; at 0.00122 µM, OCI-P5x cells, with rucaparib 20 µM, 100% = cells with rucaparib alone) 108% | viability ([11]; at 0.00122 µM, OCI-P5x cells, without rucaparib) 110% | viability ([11]; at 0.00488 µM, OCI-C5x cells, without rucaparib) 113% | viability ([11]; at 0.00488 µM, OCI-P5x cells, with rucaparib 20 µM, 100% = cells with rucaparib alone) 106% | viability ([11]; at 0.00488 µM, OCI-P5x cells, without rucaparib) 106% | viability ([11]; at 0.0195 µM, OCI-C5x cells, with rucaparib 10 µM, 100% = cells with rucaparib alone) 111% | viability ([11]; at 0.0195 µM, OCI-C5x cells, without rucaparib) 111% | viability ([11]; at 0.0195 µM, OCI-P5x cells, with rucaparib 20 µM, 100% = cells with rucaparib alone) 108% | viability ([11]; at 0.0781 µM, OCI-C5x cells, with rucaparib 10 µM, 100% = cells with rucaparib alone) 105% | viability ([11]; at 0.0781 µM, OCI-C5x cells, without rucaparib) 109% | viability ([11]; at 0.0781 µM, OCI-P5x cells, with rucaparib 20 µM, 100% = cells with rucaparib alone) 107% | viability ([11]; at 0.313 µM, OCI-C5x cells, with rucaparib 10 µM, 100% = cells with rucaparib alone) 112% | log fold change Tl+ flux (F380Y) -0.0268 | log fold change Tl+ flux (F380Y/beta1) -0.0427 | log fold change Tl+ flux (F380Y/beta2Delta) -0.00452 | log fold change Tl+ flux (F380Y/beta4) -0.0201 | log fold change Tl+ flux [9] -0.0394 | log fold change Tl+ flux (R275C) 0.0195 | log fold change Tl+ flux (R275C/beta1) 0.022 | log fold change Tl+ flux (R275C/beta2Delta) 0.0372 | log fold change Tl+ flux (R275C/beta4) 0.000993 | log fold change Tl+ flux (R275C/Slo1WT/beta2) 0.0197

CC1c2cccc(O)c2C(O)=C2C(=O)C3(O)C(O)=C(C(N)=O)C(=O)C(N(C)C)C3C(O)C21 (centres undefined)
2090: cell count [7, 14]
2010: cell count [7, 15]
1.1: fold change [7, 13]
132%: viability [1]
active: log fold change Tl+ flux (F380Y/beta1) -0.12
inactive: parasite load remaining [1] 45.4% | fluorescence ratio [2] 1.05 | inhibition [3] -13.2% | inhibition [4] -2.76% | fluorescence ratio [5] 1 | mean signal [6] 241 | fold change [7, 12] 1.04 | z-score [8] -1.48 | log fold change Tl+ flux (F380Y) 0.0135 | log fold change Tl+ flux (F380Y/beta2Delta) -0.0466 | log fold change Tl+ flux (F380Y/beta4) -0.028 | log fold change Tl+ flux [9] -0.0167 | log fold change Tl+ flux (R275C) -0.0534 | log fold change Tl+ flux (R275C/beta1) -0.0443 | log fold change Tl+ flux (R275C/beta2Delta) -0.0148 | log fold change Tl+ flux (R275C/beta4) -0.108 | log fold change Tl+ flux (R275C/Slo1WT/beta2) -0.0846

CC1CNc2c(cccc2S(=O)(=O)N[C@@H](CCCN=C(N)N)C(=O)N2CC[C@@H](C)C[C@@H]2C(=O)O)C1 (some centres undefined)
-0.277 and -0.497: z-score [10, 17]
inactive: parasite load remaining [1] 91.7% and 25.6% | fluorescence ratio [2] 1.01 | inhibition [3] -2.77% | inhibition [4] -0.1% | fluorescence ratio [5] 0.96 | mean signal [6] 269 | fold change [7, 12] 0.891 | z-score [10, 16] -0.605 and 0.47 | z-score [8] 0.59 | log fold change Tl+ flux (F380Y) -0.00418 | log fold change Tl+ flux (F380Y/beta1) 0.00744 | log fold change Tl+ flux (F380Y/beta2Delta) 0.0133 | log fold change Tl+ flux (F380Y/beta4) 0.00267 | log fold change Tl+ flux [9] -0.0355 | log fold change Tl+ flux (R275C) -0.0227 | log fold change Tl+ flux (R275C/beta1) -0.0183 | log fold change Tl+ flux (R275C/beta2Delta) -0.0418 | log fold change Tl+ flux (R275C/beta4) -0.0138 | log fold change Tl+ flux (R275C/Slo1WT/beta2) 0.0382
11700: cell count [7, 15]
75.9% and 68%: viability [1]
10400: cell count [7, 14]
1.15: fold change [7, 13]

Nc1ccn([C@@H]2CS[C@H](CO)O2)c(=O)n1
121% and 70.7%: viability [1]
1.73: fold change [7, 13]
11100: cell count [7, 15]
inactive: parasite load remaining [1] 60.8% and 120% | mean signal [6] 246 | fold change [7, 12] 0.962 | z-score [10, 16] -0.0861 | z-score [8] 1.21 | log fold change Tl+ flux (F380Y) 0.00141 and 0.0147 | log fold change Tl+ flux (F380Y/beta1) -0.0646 and -0.0414 | log fold change Tl+ flux (F380Y/beta2Delta) -0.00742 and 0.0531 | log fold change Tl+ flux (F380Y/beta4) -0.0496 and -0.00739 | log fold change Tl+ flux [9] 0.0127 and 0.0118 | log fold change Tl+ flux (R275C) -0.0937 and 0.0141 | log fold change Tl+ flux (R275C/beta1) -0.00105 and 0.0176 | log fold change Tl+ flux (R275C/beta2Delta) 0.0208 and -0.0112 | log fold change Tl+ flux (R275C/beta4) 0.00653 and -0.00304 | log fold change Tl+ flux (R275C/Slo1WT/beta2) 0.00916 and -0.0234
0.0484: z-score [10, 17]
10700: cell count [7, 14]
